In PubChem BioAssay:
Active and inactive are the calls of the source.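 How the source made its calls, unless noted: active means fluorescence slope higher than the sample average by over 3 SD (cut at about -0.22 in these data, passing the limit was not always enough); inactive means the rest.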

Columns and labels:
[1] = inhibitors of TNFa-induced NFkB p65 translocation, primary screen, imaging, HUVEC, MLSMR starter and 10KST1 sets (AID 438;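 active means inhibition above 20% together with a positive visual image hit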;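 further: compound added about 3h40 before a 20 min TNFalpha stimulation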;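 on inhibition: signal is the nuclear over cytoplasmic p65 intensity ratio per well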); conditions: HUVEC TNFa-induced p65 nuclear translocation; cell count: measured here: nuclei count (cytotoxicity indicator), at 2.08 µM; inhibition: at 2 µM, stronger effect = higher value, 0% TNFa-plus-vehicle, 100% no-TNFa wells
[2] = inhibitors of mutant huntingtin aggregation, primary screen, imaging, exon1htt(103Q)mCFP cells, high-content imaging (AID 483;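 active means visual image review flags a hit and inhibition of aggregation exceeds 20%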;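 further: compound exposure lasted 3 days before fixation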;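 on nuclei count: percent of the per-plate median nuclei count of sample wells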); conditions: exon1htt(103Q)mCFP cell line, aggregate imaging, at 2 µM; inhibition of aggregation: stronger effect = higher value; nuclei count: measured here: cell count, toxicity
[3] = inhibitors of E-selectin induction by TNFa, primary screen, imaging, HUVEC, immunofluorescence, MLSMR starter and 10KST1 sets (AID 487;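 active means visually confirmed hit in the image check and inhibition above 20%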;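 on inhibition: signal is fraction of cell area covered by stained E-selectin grains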;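 on nuclei count: 100% = median nuclei count of all wells on the same plate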); conditions: HUVEC TNFalpha-induced E-selectin immunofluorescence imaging, at 2 µM; inhibition: stronger effect = higher value; nuclei count: measured here: cell number, toxicity
[4] = biological target: Voltage-gated potassium channel subunit beta-2 (Rattus norvegicus) (UniProt P62483); test: KvBeta enzyme negative modulators, primary screen, biochemical, NADPH fluorescence (AID 622); conditions: recombinant KvBeta, 4-cyanobenzaldehyde reduction, at 10 µM, stronger effect = higher value;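 further: slope of raw intensity against log time taken from 70 to 1610 s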
[5] = biological target: Voltage-gated potassium channel subunit beta-2 (Rattus norvegicus) (UniProt P62483); test: KvBeta positive modulators, primary screen, biochemical, NADPH fluorescence (AID 623;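 active means NADPH fluorescence slope more negative than the mean of all samples by about 3 SD, 99.7% confidence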;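 further: fluorescence intensity change per second fitted from 20 to 320 s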); conditions: Recombinant KvBeta, NADPH fluorescence decrease slope, 10 min; at 10 µM; stronger effect = lower value
[6] = biological target: Alpha-2C adrenergic receptor (Homo sapiens) (UniProt P18825); test: modulators of alpha2C/GIRK thallium flux, primary screen, cell-based, HEK293 alpha2C/GIRK1/2 (AID 624;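 active means fluorescence slope after compound addition differing from the mean of all screened samples at 99.7% confidence, in either direction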;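 further: slope of fluorescence ratio to pre-addition baseline per second over 15 to 24 s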); conditions: thallium flux BTC fluorescence, at 10 µM, actives lie on both sides
[7] = inhibitors of Sendai virus-induced IRF3 signaling, primary screen, TLR/RLR signaling modifier project, cell-based, Sendai virus stimulus, luciferase, 10K MLSCN set (AID 602276;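 active means inhibition at or above 50% at 10 µM; inactive means inhibition below 50%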;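 further: firefly luciferase from ISG56 promoter only with Renilla not read in this screen; 0% = Sendai virus plus DMSO and 100% = medium plus DMSO without virus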); conditions: HEK293 RL24 IRF3 luciferase reporter, at 10 µM, stronger effect = higher value
[8] = inhibitors of poly I:C-induced TLR3 signaling, primary screen, cell-based, poly I:C stimulus, luciferase, 10K MLSCN set (AID 602277;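 active means inhibition of the reporter signal at or above 50%; inactive means inhibition below 50%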); conditions: HEK293-TLR3 RL24 IRF3 luciferase reporter, at 10 µM, stronger effect = higher value

Sequence of Voltage-gated potassium channel subunit beta-2 (Rattus norvegicus) (P62483 whole entry, looked up): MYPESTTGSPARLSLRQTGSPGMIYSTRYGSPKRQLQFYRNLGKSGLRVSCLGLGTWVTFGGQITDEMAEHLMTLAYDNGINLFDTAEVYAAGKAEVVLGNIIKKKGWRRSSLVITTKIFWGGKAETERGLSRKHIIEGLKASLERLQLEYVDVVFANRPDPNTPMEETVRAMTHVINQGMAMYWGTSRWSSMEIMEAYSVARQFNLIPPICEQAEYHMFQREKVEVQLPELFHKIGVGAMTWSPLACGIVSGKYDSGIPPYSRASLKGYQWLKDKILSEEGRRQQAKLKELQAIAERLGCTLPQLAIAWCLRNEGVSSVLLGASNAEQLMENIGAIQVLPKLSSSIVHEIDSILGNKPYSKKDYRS
Sequence of Alpha-2C adrenergic receptor (Homo sapiens) (P18825 whole entry, looked up): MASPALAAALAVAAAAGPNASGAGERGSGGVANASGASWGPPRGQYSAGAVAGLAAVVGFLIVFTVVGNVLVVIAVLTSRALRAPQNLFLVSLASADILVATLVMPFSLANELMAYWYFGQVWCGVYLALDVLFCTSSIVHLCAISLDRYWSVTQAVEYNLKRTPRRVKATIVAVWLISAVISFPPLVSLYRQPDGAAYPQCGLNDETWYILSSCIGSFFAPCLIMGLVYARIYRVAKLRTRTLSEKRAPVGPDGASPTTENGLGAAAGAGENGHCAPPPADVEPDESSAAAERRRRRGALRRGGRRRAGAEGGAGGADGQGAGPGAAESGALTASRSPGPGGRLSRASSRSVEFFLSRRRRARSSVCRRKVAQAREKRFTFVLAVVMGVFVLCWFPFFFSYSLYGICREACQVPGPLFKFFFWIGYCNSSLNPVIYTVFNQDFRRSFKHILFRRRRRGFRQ

| SMILES | cell count [1] | inhibition [1] | inhibition of aggregation [2] | nuclei count [2] | inhibition [3] | nuclei count [3] | fluorescence slope [4] | NADPH fluorescence slope [5] | slope [6] | inhibition [7] | inhibition [8] |
| --- | --- | --- | --- | --- | --- | --- | --- | --- | --- | --- | --- |
| COc1ccc2nc(SCC(=O)NC(C)C)[nH]c2c1 | 626 | 1.4% (inactive) | -0.8% (inactive) | 104% | -35.2% (inactive) | 107% | -0.478 (inactive) | 5.9e-05 (inactive) | 0.0062 (inactive) | -7.68% (inactive) | -5% (inactive) |
| NS(=O)(=O)c1ccc(CCNC(=O)c2cccnc2)cc1 | 580 | -8.3% (inactive) | -11.5% (inactive) | 105% | -75.4% (inactive) | 107% | -0.276 (inactive) | -6.8e-05 (inactive) | 0.00459 (inactive) | 10.9% (inactive) | 99.1% (active) |
| Cc1csc(NC(=O)C2CCCO2)n1 (stereo not drawn) | 725 | -11.4% (inactive) | -7.3% (inactive) | 101% | -133% (inactive) | 134% | -0.494 (inactive) | -5.6e-05 (inactive) | 0.00887 (inactive) | -2.56% (inactive) | 17.7% (inactive) |
| c1ccc(C(Cc2nc(-c3ccccn3)no2)c2ccccc2)cc1 | 337 | -8% (inactive) | 4% (inactive) | 110% | -83.3% (inactive) | 100% | -0.449 (inactive) | -6.2e-05 (inactive) | 0.00562 (inactive) | 20.3% (inactive) | 14.4% (inactive) |
| Cc1cc(NC(=O)c2ccc3c(c2)C(=O)N(Cc2cccnc2)C3=O)no1 | 770 | -6.4% (inactive) | 1.8% (inactive) | 107% | -127% (inactive) | 128% | -0.615 (inactive) | 1.2e-05 (inactive) | 0.00422 (inactive) | -5.06% (inactive) | -11.7% (inactive) |
| COc1ccc(C)cc1NCc1cccc(OC)c1OC | 335 | -7% (inactive) | 7% (inactive) | 111% | -41.1% (inactive) | 110% | -0.496 (inactive) | -2.7e-05 (inactive) | 0.00476 (inactive) | -7.74% (inactive) | 24.1% (inactive) |
| CN(C(=O)c1ccco1)c1nnc(C23CC4CC(CC(C4)C2)C3)s1 | 681 | -10% (inactive) | -1.7% (inactive) | 110% | -1.5% (inactive) | 126% | -0.408 (inactive) | -1.5e-05 (inactive) | 0.00459 (inactive) | -30.3% (inactive) | -32.2% (inactive) |
| Cc1ccc(-c2nn3c(C)nnc3s2)cc1N | 385 | 7.5% (inactive) | 9.7% (inactive) | 82% | 4.3% (inactive) | 114% | -0.405 (inactive) | -3e-05 (inactive) | 0.00541 (inactive) | -7.7% (inactive) | -47.2% (inactive) |
| CCc1nc2sc(C)c(C)c2c(=O)n1CCO | 396 | 7.2% (inactive) | 10.8% (inactive) | 81.4% | -64.6% (inactive) | 103% | -0.422 (inactive) | 1.1e-05 (inactive) | 0.00292 (inactive) | 5.69% (inactive) | 32% (inactive) |
| CCOC(=O)CSc1nnc(-c2ccc(NS(=O)(=O)c3ccc(C)cc3)cc2)o1 | 813 | -6.7% (inactive) | -0.7% (inactive) | 98.9% | -37.7% (inactive) | 108% | -0.433 (inactive) | -4.4e-05 (inactive) | 0.00389 (inactive) | 8.31% (inactive) | 29.4% (inactive) |
| COc1cc2c(cc1NCc1ccccn1)oc1ccccc12 | 304 | -1.5% (inactive) | 20.3% (inactive) | 66.4% | -27.9% (inactive) | 90.6% | -0.365 (inactive) | -4.6e-05 (inactive) | 0.00538 (inactive) | -24.8% (inactive) | -70.7% (inactive) |
| Cc1c(NC(=O)c2ccc(CN3CCc4ccccc4C3)cc2)c(=O)n(-c2ccccc2)n1C | 593 | -5.6% (inactive) | -45.4% (inactive) | 110% | -70.8% (inactive) | 142% | -0.403 (inactive) | -4.1e-05 (inactive) | 0.0063 (inactive) | 5.86% (inactive) | 7.1% (inactive) |
| O=C(OCC(=O)c1ccc[nH]1)c1ccc(S(=O)(=O)N2CCCCC2)cc1 | 314 | 22.9% (inactive) | 1.5% (inactive) | 96.8% | -31.1% (inactive) | 98% | -0.444 (inactive) | -4.5e-05 (inactive) | 0.00419 (inactive) | 2.97% (inactive) | 29.4% (inactive) |
| O=C(CSc1ncnc2nc[nH]c12)c1ccc(Cl)cc1 | 728 | -12.4% (inactive) | 9.4% (inactive) | 101% | 5.4% (inactive) | 95% | -0.5 (inactive) | -1.4e-05 (inactive) | 0.00583 (inactive) | -2.82% (inactive) | -23.1% (inactive) |
| O=C(Nc1nc(-c2ccccn2)cs1)C1CC1 | 673 | -3.3% (inactive) | 2.7% (inactive) | 94.5% | -21% (inactive) | 115% | -0.482 (inactive) | -7.5e-05 (inactive) | 0.00645 (inactive) | -68.6% (inactive) | -114% (inactive) |
| Cc1ccc(S(=O)(=O)NCCN2CCOCC2)cc1C | 408 | -14.3% (inactive) | 21.7% (inactive) | 92.2% | 31.4% (inactive) | 86.3% | -0.611 (inactive) | 1.4e-07 (inactive) | 0.00599 (inactive) | 13.7% (inactive) | 26.5% (inactive) |
| O=c1oc2ccccc2cc1NCc1ccccc1O | 644 | 2.1% (inactive) | -25% (inactive) | 115% | -19.5% (inactive) | 106% | -0.594 (inactive) | -1.9e-05 (inactive) | 0.00653 (inactive) | -15.8% (inactive) | -21.8% (inactive) |
| CN(Cc1nc(-c2ccncc2)no1)S(=O)(=O)c1ccc(Cl)cc1 | 601 | -6.4% (inactive) | -0.9% (inactive) | 88.3% | 1% (inactive) | 94.8% | -0.543 (inactive) | 6.1e-06 (inactive) | 0.00478 (inactive) | -18.2% (inactive) | -26.6% (inactive) |
| COc1ccc2c(c1)C(C)=CC(C)(C)N2C(=O)CSc1nnc(-c2ccc(C)cc2)o1 | 362 | 12.5% (inactive) | 8.3% (inactive) | 106% | 14.4% (inactive) | 117% | -0.451 (inactive) | 4.8e-05 (inactive) | 0.00352 (inactive) | -7.74% (inactive) | 17.4% (inactive) |
| CCCn1c(OC)nc2c1c(=O)n(C)c(=O)n2C | 660 | -3.7% (inactive) | 2.9% (inactive) | 104% | -34.6% (inactive) | 124% | -0.426 (inactive) | -5.4e-05 (inactive) | 0.00615 (inactive) | 15.2% (inactive) | 33.4% (inactive) |
| NC(=O)c1c(NC(=O)CN2CCCC2)sc2c1CCCC2 | 577 | 3% (inactive) | 5.3% (inactive) | 65.3% | 15.2% (inactive) | 84.6% | -0.599 (inactive) | -1.9e-05 (inactive) | 0.00312 (inactive) | -25.4% (inactive) | -70.1% (inactive) |
| Cc1cc(NC(=O)CSc2nc(CCC3CCCC3)nc3ccccc23)no1 | 400 | 3.5% (inactive) | -13.6% (inactive) | 113% | -41% (inactive) | 90% | -0.449 (inactive) | 4e-06 (inactive) | 0.00867 (inactive) | 8.39% (inactive) | 27.2% (inactive) |
| CCCC(=O)Nc1ccccc1-c1nnn(CC(=O)Nc2ccc(OCC)cc2)n1 | 369 | 3% (inactive) | -6.8% (inactive) | 97.4% | -7.5% (inactive) | 94.3% | -0.444 (inactive) | -0.000123 (inactive) | 0.00619 (inactive) | 12.2% (inactive) | 9.95% (inactive) |
| COc1cccc(S(=O)(=O)Nc2ccc(C(=O)N3CCN(C(=O)c4ccco4)CC3)cc2)c1 | 448 | -3.9% (inactive) | -8% (inactive) | 108% | -65.5% (inactive) | 124% | -0.507 (inactive) | -3.8e-05 (inactive) | 0.00603 (inactive) | 8.1% (inactive) | 7.91% (inactive) |
| CC1CCN(C(=O)CSc2nc3ccccc3[nH]2)CC1 | 761 | 0.5% (inactive) | 1.8% (inactive) | 110% | 75.2% (active) | 88.9% | -0.359 (inactive) | -9.6e-06 (inactive) | 0.00679 (inactive) | -38.7% (inactive) | -116% (inactive) |
| COc1cc2c(C)nc(C)c(C#N)c2cc1OC | 709 | -23.3% (inactive) | -17.8% (inactive) | 85.6% | -12.4% (inactive) | 124% | -0.481 (inactive) | -4.4e-05 (inactive) | 0.00598 (inactive) | 2.98% (inactive) | 2.54% (inactive) |
| COc1ccc(-c2nc(CSCC(=O)N3CCN(c4cccc(C)c4)C(C)C3)c(C)o2)cc1OC (stereo not drawn) | 549 | 2.3% (inactive) | 11.5% (inactive) | 92.1% | 5.7% (inactive) | 83.2% | -0.429 (inactive) | -5.4e-05 (inactive) | 0.00539 (inactive) | 4.11% (inactive) | 8.34% (inactive) |
| COC(=O)C1CCN(C(=O)NC(C)(C)C)CC1 | 307 | -4.5% (inactive) | 14.5% (inactive) | 82.1% | -37.4% (inactive) | 99.6% | -0.618 (inactive) | -4.3e-05 (inactive) | 0.00637 (inactive) | 5.02% (inactive) | 14.9% (inactive) |
